SW480 rereplic – A quantitative high throughput screen for small molecules that induce DNA re-replication in SW480 colon adenocarcinoma cells; AID 624297, 2012; SW480 DNA re-replication, Hoechst DNA content imaging, 48 h; actives 1.8% (n = 340,000); Potency, µM (doses to about 46.1 µM), inactives show at the top dose re-replication activation, usual class: activators; also: potency is read from the fitted curve at half-maximal effect; % of control where 0% means no effect; nearly all actives have a fitted effect of over 55% in size
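DNA re-replication was detected as more nuclei of elevated Hoechst intensity after 48 hr exposure to compound (23 nL pinned per well of 250 cells).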
MCF10A rereplic – A quantitative high throughput screen for small molecules that induce DNA re-replication in MCF 10a normal breast cells. MCF 10A DNA re-replication, Hoechst nuclear intensity, 48 h. Potency, µM (titrated, usually from 46.1 µM), without a hit: at the top dose activity, positive = re-replication, actives largely listed as activators. actives 2.9% (n = 350,000); also: potency is read from the fitted curve at half-maximal effect; % of control where 0% means no effect; nearly all actives have a fitted effect of over 50% in size
IL1B secr inh – qHTS for Inhibitors of Inflammasome Signaling: IL-1-beta AlphaLISA Primary Screen. THP-1 LPS/ATP IL-1B secretion, AlphaLISA, 16 h; stronger effect = lower value. actives 4.7% (n = 360,000). AID 743279, 2014. activity change, % at 57.5 µM; in the data active = activity change below about -50%; inconclusive = mostly about -30% to -49%; also: % is scaled to controls: 0 for no effect and ±100 for the full control effect
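THP-1 cells pretreated 1 hr with compounds (up to 57.5 uM final), then stimulated with LPS (250 ng/mL final) plus ATP (1.25 mM final); secreted IL-1B measured by AlphaLISA after 16 hr, decreased signal indicating inhibition.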
KB-V1 cytotox – qHTS assay for MDR1-selective chemotherapeutics: Primary screen using the drug-selected MDR subline cells KB-V1. AID 1347076, 2019. KB-V1 MDR cells viability, CellTiter-Glo, 72 h. Potency, µM (highest dose often 46.1 µM), actives largely listed as cytotoxic. actives 3.4% (n = 400,000); also: potency is read from the fitted curve at half-maximal effect; % is scaled to controls: 0 for no effect and ±100 for the full control effect; nearly all actives have a fitted effect of over 60% in size
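Drug-selected KB-V1 cells, grown in DMEM lacking phenol red with 10% FBS, receive compound titrations; after three days at 37 degrees C, surviving cell ATP is quantified by CellTiter-Glo luminescence and responses normalized and curve-fitted.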
KB-3-1 tox – qHTS assay for MDR1-selective chemotherapeutics: Primary screen using the parental adenocarcinoma cell KB-3-1; actives 1.4% (n = 400,000); Potency, µM (series often up to 46.1 µM), hits mostly cytotoxic; AID 1347075, 2019; KB-3-1 viability, CellTiter-Glo ATP luminescence, 72 h; also: potency is read from the fitted curve at half-maximal effect; % is scaled to controls: 0 for no effect and ±100 for the full control effect; nearly all actives have a fitted effect of over 60% in size
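Cytotoxicity in the drug-sensitive parental line KB-3-1 was scored as loss of CellTiter-Glo luminescence following 72 h incubation with compound. Values come from curve fitting of normalized concentration-response data.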
An asterisk follows results filed as active; i = inactive; ? = inconclusive; · = no result given; ! = a repeat was not active; [ ] = another dose, or the depositor's remark. An excerpt weighted towards active compounds, which were near 9.9% of everything screened. Unless noted, calls follow the shape of the dose curve; as a rule, active = well fitted curve in the direction sought with a large enough effect; inconclusive = small, poorly fitted or top-dose-only effect, or another doubt; inactive = no such curve, though single readings can be large; an effect the other way counts as inactive or inconclusive.

SMILES	SW480 rereplic	MCF10A rereplic	IL1B secr inh	KB-V1 cytotox	KB-3-1 tox
CC(C)(C)S(=O)N1Cc2cc(C(=O)Nc3ccc(-c4ccccc4)cc3)nc(-c3cccc(-c4cc5ccccc5o4)c3)c2[C@@H]1CCO (some centres undefined)	·	·	?	i	i
COc1ccc(C#Cc2ccc3c(c2)O[C@H](CN(C)S(=O)(=O)c2ccccc2F)[C@H](C)CN([C@H](C)CO)S3(=O)=O)cc1	·	·	?	i	i
O=c1[nH]c2ccccc2c2oc(CCl)nc12	-5%	21µM*	-101*	?	i
CCOc1cc(/C=N/NC(=O)c2c(-c3ccccc3)noc2C)ccc1O	4%	9%	38	i	i
Clc1ccc2c(N/N=C/c3ccccc3Br)ccnc2c1	?	?	-98*	?	?
CC(=O)Nc1cc[n+](CC(=O)c2cccc([N+](=O)[O-])c2)cc1	-13%	4%	7	i	i
O=C1c2cccc3cccc(c23)C(=O)N1CCN1CCN(C(=S)Nc2ccccc2)CC1	14%	10%	?	18µM*	i
CCOc1nc2cccc(C(=O)O)c2n1Cc1ccc(-c2ccccc2-c2nn[nH]n2)cc1	2%	?	·	·	·
CCN1/C(=C/C(=O)c2ccco2)Sc2ccccc21	?	?	-14	i	i
COc1ccccc1/C=C/c1ccc2ccccc2n1	·	·	·	i	i
O=C(NCc1ccccc1F)C1CCCN(S(=O)(=O)N2CCOCC2)C1 (centres undefined)	2%	2%	2	i	i
O=C1ON=C(c2ccc(Cl)cc2)/C1=C/c1ccc(O)cc1	4%	?	-102*	21µM*	i
O=C(CS(=O)c1ccc(C(F)(F)F)cc1[N+](=O)[O-])Oc1ccc(Cl)cc1 (centres undefined)	?	13µM*	-98*	i	?
Cc1ccccc1-c1nc(CS(=O)(=O)CC(=O)Nc2c(C)cccc2C)c(C)o1	·	·	·	i	i
COc1ccc(NC(=O)CSc2c3c(nc4ccccc24)CCCC3)c(OC)c1	?	21µM*	-105*	i	i
CC(=O)c1c(C)[nH]c(C(=O)OCC(=O)c2ccc(C)s2)c1C	?	11%	-8	i	i
COc1cccc(C#Cc2c(C=O)n(C)c3ccccc23)c1	2.3µM*	?	35	?	i
CC1(C(=O)Nc2ccccc2)CCN1C(=O)Cc1ccc(-c2ccccc2)cc1 (centres undefined)	·	·	-7	i	i
CCOC(=O)N1CCN(C(=O)/C(=C/c2cccc3ccccc23)NC(=O)c2ccc(OC)c(OC)c2)CC1	-2%	8%	3	4.6µM*	i
CC(C)C[C@]1(c2ccccc2)ON(c2ccccc2C(F)(F)F)C1=O	?	?	-11	i	i
CC(C)(C)c1nc2ccccc2c2nnc(SCC(=O)NCc3ccco3)n12	1%	-9%	0	5.2µM*	i
CCC(=O)N1CCc2cc(S(=O)(=O)NC(CC(C)C)C(=O)NCc3ccc(C)cc3)ccc21 (centres undefined)	·	·	·	i	i
CN(C)c1nc(NCc2ccccc2)nc(SCC(=O)Nc2ccccc2)n1	-1%	?	-77*	?	i
COCCOC(=O)C1=C(C)N=C2SCCC(=O)N2C1c1ccc(OCc2ccccc2)c(OC)c1 (centres undefined)	·	·	·	i	i
CCn1ncc(/C=C/C(=O)Nc2c(C)nn(Cc3ccc(Cl)cc3Cl)c2C)c1C	10µM*	4%	?	i	i
SMILES	SW480 rereplic	MCF10A rereplic	IL1B secr inh	KB-V1 cytotox	KB-3-1 tox
O=S(=O)(/C=C/C=C/S(=O)(=O)c1ccccc1)c1ccccc1	?	?	-101*	i	6.5µM*
Cc1ccc(S(=O)(=O)N2CCN(C(=O)Cn3nc(C)c([N+](=O)[O-])c3C)CC2)cc1	-27%	14%	-21	i	i
COc1ccc(Nc2nc(NC(C)(C)C)nc(N3CCCC3)n2)c(OC)c1	?	?	-24	18µM*	i
CCOC(=O)CCCCC(=O)c1[nH]c(=O)[nH]c1Cn1cnc2ccccc21	0%	-5%	-54*	i	i
O=S(=O)(Nc1ccc2c(c1)OCCO2)c1ccc(F)cc1	-9%	-3%	-9	i	i
Cc1nn(C2CCS(=O)(=O)C2)c(C)c1C=O (centres undefined)	23%	?	29	i	i
Cc1ccc2ncc(C(=O)c3ccc(C)c(C)c3)c(S(=O)(=O)c3ccccc3)c2c1	·	·	·	i	?
Cc1ccc(S(=O)(=O)Nc2cccc3cccnc23)c([N+](=O)[O-])c1	18µM*	?	-73*	?	?
O=C(Oc1c(CN2CCOCC2)cc(Cl)c2cccnc12)c1cccs1	8.2µM*	?	-58*	?	?
COc1cc(Cl)c(C)cc1NC(=O)c1cnc2c(-c3cccc(C)c3)c(C)nn2c1C	·	·	·	i	i
O=C(c1cc(F)c(F)c(F)c1F)N1CCN(Cc2ccc3c(c2)OCO3)CC1	-15%	1%	-11	i	i
O=C(c1cc(COc2ccc(F)cc2F)on1)N1CC2C[C@@H]3CC1C[C@H](C2)C3	?	?	-98*	i	i
C/C(=N\Nc1nc2ccccc2[nH]1)c1ccc2c(c1)OCCO2	11%	12%	-54*	?	?
CCNC(=S)N/N=C/c1cc(C)n(-c2ccc(Cl)cc2)c1C	2%	?	?	12µM*	?
Cc1ccc(S(=O)(=O)N2CCN(C(=O)c3ccc(-n4cncn4)c([N+](=O)[O-])c3)CC2)c(C)c1	·	·	-28	?	i
Cc1nc2c(nc1C)C(=O)c1ccccc1C2=O	13µM*	5.8µM*	-28	9.2µM*	16µM*
CC(=O)N1CCc2c(sc3c2c(=O)n(-c2ccccc2)c(=O)n3CC(=O)c2ccc(F)cc2)C1	·	·	·	i	i
O=C(c1ccco1)N(Cc1cccc([N+](=O)[O-])c1)c1ccc(Br)cc1	7%	20%	-54*	i	i
Cn1nc(C(F)(F)F)c(-c2ccc(Br)cc2)c1NC(=O)Nc1ccc(F)cc1F	-1%	21µM*	·	?	?
COc1ccc(Cl)cc1NS(=O)(=O)c1cccc(C(=O)NC2CC2)c1	-5%	-5%	-6	18µM*	i
COc1ccc(NC(=O)c2ccc3c(SCC(=O)O)c4c(nc3c2)CCCC4)cc1OC	·	·	·	i	i

Compound activity as filed in PubChem BioAssay.
